Values joined by “and” are separate entries in the source; they are usually repeats but may differ in a detail not shown here. Equal entries are not always repeated. About 3,500 (0.97%) of roughly 360,000 compounds were called active.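 The calls were made as follows: active = activation above a per-plate cutoff, the mean activation of sample wells on that plate plus 3 SD (cut at about 8% in these data); inactive = the rest.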 The sample as a whole holds a higher share of actives than the screen did. Some structures have more than one record in an assay (separate samples or runs), and their calls can disagree.
Molecular target: Melanocortin receptor 4 (Homo sapiens) (UniProt P32245)
Assay: MC4R agonists recruiting beta-arrestin, primary screen, cell-based, luminescence, agonist arm of biased-ligand search (AID 540308)
Conditions: U2OS MC4R beta-arrestin complementation, at 8.9 µM, stronger effect = higher value, percent of melanotan II response, DMSO zero

Chain of Melanocortin receptor 4 (Homo sapiens) (P32245 whole entry, looked up): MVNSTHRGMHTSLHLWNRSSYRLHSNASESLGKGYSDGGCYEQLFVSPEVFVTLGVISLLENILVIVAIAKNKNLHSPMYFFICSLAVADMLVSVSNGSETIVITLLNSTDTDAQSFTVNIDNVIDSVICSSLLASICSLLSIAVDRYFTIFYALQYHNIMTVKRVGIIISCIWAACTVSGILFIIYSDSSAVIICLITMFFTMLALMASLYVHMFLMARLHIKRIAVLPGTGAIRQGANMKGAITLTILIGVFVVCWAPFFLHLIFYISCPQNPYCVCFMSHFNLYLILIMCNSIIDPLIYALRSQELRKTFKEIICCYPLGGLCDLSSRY

| Structure (SMILES) | activation |
| --- | --- |
| COc1cccc(NC(=O)CN(C)C(C)C(=O)Nc2ccc(C#N)cc2)c1 (configuration not stated) | -2.21% (inactive) |
| CC(C)(C)OC(=O)N1CCC(NC(=O)c2[nH]cnc2C(=O)N[C@@H](Cc2ccccc2)C(=O)OCc2ccccc2)CC1 | 17.8% (active) |
| COc1cccc(-c2cnc(C(O)c3ccccc3OC)[nH]2)c1 (configuration not stated) | -2.21% (inactive) |
| COc1ccc(CN2CCC(C)(Oc3cccc(F)c3)C2)c2ccccc12 (configuration not stated) | 0.37% (inactive) |
| CC(=O)Nc1cncc(-c2ccccc2CO)n1 | -1.61% (inactive) |
| O=C(COC(=O)c1ccccc1NC(=O)c1ccco1)Nc1ccc2c(c1)OC(F)(F)O2 | 10.1% (active) |
| Cc1ccc(NC(=S)NC(=O)c2ccc(-c3ccccc3)cc2)cc1 | 8.85% (active) |
| Cc1cccc2sc(N(CCCN(C)C)C(=O)CCS(=O)(=O)c3ccccc3)nc12 | -2.28% (inactive) |
| O=C(CCc1ccccc1Cl)Nc1ccc(S(=O)(=O)Nc2nccs2)cc1 | -1.67% (inactive) |
| NC(c1csc(NC(=O)Nc2cccc(C(F)(F)F)c2)n1)C1CCCCC1 (configuration not stated) | 6.14% (inactive) |
| COc1ccc(NC(=O)/C(C#N)=C\c2cc(OC)c(OCc3ccc(C(=O)O)cc3)cc2Br)cc1 | -1.04% (inactive) |
| CCc1nc2ccc(C(=O)Nc3cccc(OC)c3)cn2c1N(CCC(C)C)CCN(C)C | 0.02% (inactive) |
| CC(=O)Nc1cc(-c2cccc(CO)c2)cn2c(-c3cccc(C(F)(F)F)c3)cnc12 | 4.6% (inactive) |
| CC(=O)c1cccc(-c2cnc3c(NC=O)cc(-c4ccccc4Oc4ccccc4)cn23)c1 | 3.06% (inactive) |
| O=C(c1ccccc1Oc1ccccc1)N1CCN(c2ccc(F)cc2)CC1 | -0.88% (inactive) |
| CC1=C(C/C=C(\C)CCCC(C)CCCC(C)CCCC(C)C)C(=O)c2ccccc2C1=O (configuration not stated) | -1.56% (inactive) |
| Cc1cccc(NC(=S)Nc2ccc(Cl)c(Cl)c2)c1 | 8.62% (active) |
| CCCNC(=O)C1(C)CCCN(C(=O)c2cccc(OC(C)=O)c2C)C1 (configuration not stated) | -0.89% (inactive) |
| Cc1ccccc1S(=O)(=O)NC(=O)C1(C)CCN1C(=O)Cc1ccc(Cl)cc1Cl (configuration not stated) | -1.27% (inactive) |
| COc1cc(NC(=O)c2cncc(-c3ccc(C#N)cc3)c2)cc(C(=O)Nc2cccc(C(F)(F)F)c2)c1 | 2.04% (inactive) and 10.5% (active) |
| Cc1ccc(C(=O)Nc2ccc(NC(=O)c3cccs3)cc2)c(C)c1 | 13.3% (active) |
| CCCc1ccc(C(O)c2ncc(-c3cccc(OC)c3)[nH]2)cc1 (configuration not stated) | -1.27% (inactive) |
| COc1ccc(S(=O)(=O)N2CCOC2CNC(=O)C(=O)NCc2ccncc2)cc1C (configuration not stated) | 0.29% (inactive) |

| Structure (SMILES) | activation |
| --- | --- |
| NC(c1csc(NC(=O)Nc2ccccc2Oc2ccccc2)n1)c1ccccc1Cl (configuration not stated) | 5.13% (inactive) |
| CC(OC(=O)c1cccc(S(=O)(=O)N2CCOCC2)c1)C(=O)NCC1CCCCC1 (configuration not stated) | 0.27% (inactive) |
| COc1ccc(S(=O)(=O)NC(=O)C2(C)CCN2C(=O)COc2ccc(Cl)cc2)cc1 (configuration not stated) | -1.47% (inactive) |
| CCCC(=O)N1CCC1(C)C(=O)NS(=O)(=O)c1ccc(Cl)cc1 (configuration not stated) | -0.17% (inactive) |
| O=C(NCCN1CCOCC1)c1ccccc1N1C(=O)[C@@H]2Cc3c([nH]c4ccccc34)C(c3cccc(Cl)c3)N2C1=O (some centres not stated) | -1.7% (inactive) |
| Cc1ccc(COc2ccc(C(=O)NN)cc2)cc1 | 6.84% (inactive) |
| CCCc1c(C)nc2c(Br)cccc2c1Cl | 0.46% (inactive) |
| CC1(C(=O)NS(=O)(=O)c2ccc(C#N)cc2)CCN1C(=O)CC1CCCC1 (configuration not stated) | -0.26% (inactive) |
| O=C(O)c1ccc(/C=N/NC(=S)NCc2ccccc2)cc1 | 0.6% (inactive) |
| COc1ccc(S(=O)(=O)N2CCCCC2c2cc(C(=O)NCc3ccc(F)cc3)no2)cc1 (configuration not stated) | -0.38% (inactive) |
| Cc1ccc(-n2c(C)cc(/C=C(\C#N)C(=O)NCC3CCCO3)c2C)cc1 (configuration not stated) | -2.19% (inactive) |
| COc1ccc(Cl)cc1C(=O)Nc1ccc(N(C)C(C)=O)cc1 | 0.11% (inactive) |
| COc1ccc(-c2cc(NC=O)c3ncc(-c4cc(OC)c(OC)c(OC)c4)n3c2)c(OC)c1 | 7.55% (inactive) |
| CC1(C(=O)NS(=O)(=O)c2ccccc2)CCN1C(=O)C/C=C/c1ccccc1 (configuration not stated) | -2.25% (inactive) |
| OC(c1ccc(Cl)cc1)c1ncc(-c2ccc(Cl)cc2)[nH]1 (configuration not stated) | 1.64% (inactive) |
| Cc1ccc(-n2nc3cc(C)c(NC(=O)c4cccnc4)cc3n2)cc1 | 2.16% (inactive) |
| OC[C@@H]1CN(Cc2ccncc2)C[C@H](n2cnc3c(N4CCN(c5ccccc5)CC4)ncnc32)O1 | 0.16% (inactive) |
| CC1(Cc2ccccc2C#N)C(=O)Nc2ccc(-c3ccc4[nH]ccc4c3)cc21 (configuration not stated) | -2.44% (inactive) |
| Clc1ccc(Nc2ncnc3c2nnn3Cc2ccccc2)cc1 | 19.9% (active) |
| CS(=O)(=O)/C(C#N)=C/c1cccn1S(=O)(=O)c1ccc([N+](=O)[O-])cc1 | -0.77% (inactive) |
| CCC(=O)N1CCC(C)(C(=O)Nc2cc(OC)c(OC)c(OC)c2)C1 (configuration not stated) | -0.53% (inactive) |
| CC(C)C(=O)Nc1c(C(=O)c2ccc(F)cc2)oc2ccccc12 | 1.16% (inactive) |
| O=C(NCCO)c1cccc(-c2cccc3nccn23)c1 | -1.27% (inactive) |

| Structure (SMILES) | activation |
| --- | --- |
| C=CCN(CC=C)S(=O)(=O)c1ccc(C(=O)Nc2nc3c(s2)CCc2ccccc2-3)cc1 | 1.77% (inactive) |
| CCc1ccc(CNC(=O)C2CCN(c3nnc(C)c4c(C)n(-c5ccc(C)cc5)nc34)CC2)cc1 | 26.2% (active) |
| CCCNS(=O)(=O)c1ccc2c(c1)CCCN2C(C)=O | -3.18% (inactive) |
| CCNC(=O)C1(C)CCN(C(=O)c2ccccc2)C1 (configuration not stated) | 1.33% (inactive) |
| O=C(NCCCN1CCCCC1)c1ccc2c(c1)NC(=O)C(N1CCOCC1)S2 (configuration not stated) | -0.87% (inactive) |
| COc1cc(NC(=O)c2ccc(-c3csc(C)n3)cc2)c(OC)cc1Cl | 9.13% (active) |
| Cc1nc2c(OCC(=O)C(C)(C)C)cccn2c1N(C)Cc1cccs1 | -0.1% (inactive) |
| Cc1ccsc1/C=N/Nc1ccc(Cl)nn1 | 12.3% (active) |
| COc1cccc(Cn2cc(/C=N/NC(=O)c3cc(O)cc(O)c3)c3ccccc32)c1 | -2.32% (inactive) |
| CC(=O)c1cccc(-c2cnc3c(NC=O)cc(-c4ccc(N(C)C)cc4)cn23)c1 | 10% (active) |
| CCCCC(=O)N(C)c1c(CC)nc2c(OCc3ccc(Cl)cc3Cl)cccn12 | 0.75% (inactive) |
| OC[C@@H]1CN(Cc2cccs2)C[C@H](n2cnc3c(Nc4ccccc4)ncnc32)O1 | 0.44% (inactive) |
| COc1ccc(C(CCN(Cc2ccc(OC)c(OC)c2)C(=O)CCl)c2ccccc2)cc1 (configuration not stated) | 22.9% (active) |
| O=C(Cn1nnc(-c2ccccc2)n1)N/N=C/c1ccc(-c2ccc(Cl)cc2)o1 | 9.43% (active) |
| O=C(c1cc(C2CCCCN2S(=O)(=O)c2ccccc2)on1)N1CCOCC1 (configuration not stated) | 0.01% (inactive) |
| O=C(Nc1ncc2c(n1)CC(c1ccco1)CC2=O)c1ccc(Cl)cc1 (configuration not stated) | -1.23% (inactive) |
| CSc1ccccc1OCc1cc(C(=O)N2C[C@H]3CC[C@H]2C3)no1 | -3.22% (inactive) |
| COc1ccc(-n2cc(-c3ccccc3)c3c(=S)nc[nH]c32)cc1 | 2.91% (inactive) |
| CS(=O)(=O)N1CCCCC1c1cc(C(=O)NCc2ccccc2)no1 (configuration not stated) | 0.31% (inactive) |
| Cc1ccc2nc(-c3ccncc3)cc(C(=O)Nc3ccc(OC(F)F)cc3)c2c1 | 13.6% (active) |
| COc1cccc(-c2cc(NC(C)=O)c3ncc(-c4cccc(C(C)=O)c4)n3c2)c1 | 3% (inactive) |
| Cc1ccc(C)c(C(O)c2ncc(-c3cccc4ccccc34)[nH]2)c1 (configuration not stated) | -2.84% (inactive) |
| CCCNC(=O)C1(C)CCN(C(=O)c2ccc(F)cc2Cl)C1 (configuration not stated) | 0.56% (inactive) |

| Structure (SMILES) | activation |
| --- | --- |
| CC1(C(=O)NCc2ccc3c(c2)OCO3)CCN1CCc1ccccc1 (configuration not stated) | 1.41% (inactive) |
| Cc1cc(/C=C(/C#N)C(=O)Nc2ccc(Cl)cc2)c(C)n1-c1cccnc1 | 11.4% (active) |
| Cc1ccc(S(=O)(=O)N2CCC(C(=O)OCC(=O)N(C)c3ccccc3)CC2)cc1C | -3.84% (inactive) |
| COCCCNC(=O)c1ccc(-c2c(C)noc2C)c2ccoc12 | -0.44% (inactive) |
| Oc1cccc2cc(-c3ccncc3)cnc12 | -1.87% (inactive) |
| CC1(C(=O)NCc2ccc3c(c2)OCO3)CCN1C(=O)Cc1cccs1 (configuration not stated) | 0.72% (inactive) |
| CS(=O)(=O)Nc1cccc(-c2cn3ccccc3n2)c1 | -3.26% (inactive) |
| COc1cc(/C=C2\Oc3ccc(C#Cc4ccc(O)cc4)cc3C2=O)cc(OC)c1 | 10.2% (active) |
| Cc1nc2c(OCc3ccc(Cl)cc3Cl)cccn2c1N(C)CC1CC1 | -3.94% (inactive) |
| Cc1coc2c(O)cc3c(c12)OC1(N2CCCCC2)C(=O)NCCCC31 (configuration not stated) | 8.45% (active) |
| Cc1nc(C(F)(F)F)ccc1C(=O)N1CCC1(C)C(=O)NS(=O)(=O)c1ccc(F)cc1F (configuration not stated) | 1.24% (inactive) |
| CCOC(=O)C1(C)CCCN(C(=O)c2cccc(Cl)c2)C1 (configuration not stated) | 0.39% (inactive) |
| Cc1ccc(C(=O)Cn2cc([N+](=O)[O-])nc2C)cc1 | -1.74% (inactive) |
| COc1c(C)cc(C(O)c2ncc(-c3cccc(C(F)(F)F)c3)[nH]2)cc1C (configuration not stated) | 2.23% (inactive) |
| CCOC(=O)C1CCCN(C(=O)c2cccc3ccccc23)CC1 (configuration not stated) | -0.59% (inactive) |
| COc1ccc(CC(=O)Nc2sc(Cc3ccccc3)c(C)c2C(N)=O)cc1 | 9.06% (active) |
| CCc1nc2c(OCc3ccc(F)c(F)c3)cccn2c1N(C)C(=O)c1ccco1 | 1.17% (inactive) |
| Cc1cc(OCc2cc(C(=O)NCc3cc(C(C)C)no3)no2)cc(C)c1Cl | 10% (active) |
| Cc1cc(=O)n2nc(N3CCCC(C(=O)NCc4ccc(Cl)cc4)C3)sc2n1 (configuration not stated) | -1.57% (inactive) |
| COC(=O)c1sccc1NC(=O)c1ccc(Cl)cc1 | 3.1% (inactive) |
| CC(=O)c1ccc(Nc2nc(C(N)c3ccccc3Cl)cs2)cc1 (configuration not stated) | -0.98% (inactive) |
| CCCCN(C=O)c1c(CC)nc2c(OCCC3CCCCC3)cccn12 | -0.53% (inactive) |
| CN(CC(=O)Nc1ccc(Cl)cc1)C(=O)c1ccc(COc2ccccc2)cc1 | 23.3% (active) |
